Measurements from article PMC5540273 (PLoS ONE, 2017).

Legend:
Conditions in all cases: concentration: 1 μM,replicates: in singlicate; n = 1
[1] = tested on: FYN
[2] = tested on: GAK
[3] = tested on: T1, GCN2(Kin.Dom.2,S808G)
T1 construct: gene EIF2AK4

[4] = tested on: GRK1
[5] = tested on: T2, GRK2
T2 construct: gene ADRBK1

[6] = tested on: T3, GRK3
T3 construct: gene ADRBK2

[7] = tested on: GRK4
[8] = tested on: GRK7
[9] = tested on: GSK3A
[10] = tested on: GSK3B
[11] = tested on: T4, HASPIN
T4 construct: gene GSG2

[12] = tested on: HCK
[13] = tested on: HIPK1
[14] = tested on: HIPK2
[15] = tested on: HIPK3
[16] = tested on: HIPK4
[17] = tested on: HPK1
[18] = tested on: HUNK
[19] = tested on: ICK
[20] = tested on: IGF1R
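Further: KINOMEscan kinase panel screen.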

| SMILES | %Inh [1] [%] | %Inh [2] [%] | %Inh [3] [%] | %Inh [4] [%] | %Inh [5] [%] | %Inh [6] [%] | %Inh [7] [%] | %Inh [8] [%] | %Inh [9] [%] | %Inh [10] [%] | %Inh [11] [%] | %Inh [12] [%] | %Inh [13] [%] | %Inh [14] [%] | %Inh [15] [%] | %Inh [16] [%] | %Inh [17] [%] | %Inh [18] [%] | %Inh [19] [%] | %Inh [20] [%] |
| --- | --- | --- | --- | --- | --- | --- | --- | --- | --- | --- | --- | --- | --- | --- | --- | --- | --- | --- | --- | --- |
| COC(=O)c1cccc(NC(=O)NC2CCN(c3ccnc(NCc4ccc(F)cc4)n3)CC2)c1 [GSK1379860] | 10 | 0 | 0 | 0 | 0 | 38 | 0 | 0 | 6 | 8 | 17 | 35 | 0 | 47 | 10 | 0 | 24 | 0 | 0 | 0 |
| Cc1ccc(CC(=O)N2CCc3cc(-c4cn(C)c5ncnc(N)c45)ccc32)cc1 [GSK2634758] | 41 | 34 | 42 | 0 | 0 | 24 | 0 | 0 | 9 | 0 | 5 | 0 | 6 | 0 | 13 | 5 | 63 | 1 | 0 | 18 |
| CC(C(=O)NC1CCN(c2ccnc(Nc3ccc(F)cc3)n2)C1)c1ccc(Cl)cc1 (stereo not shown) [GSK1379713] | 14 | 0 | 0 | 0 | 0 | 0 | 12 | 0 | 0 | 0 | 30 | 0 | 0 | 6 | 0 | 0 | 49 | 0 | 0 | 0 |
| CNC(=O)c1ccccc1Nc1nc(Nc2cccc(CS(C)(=O)=O)c2)ncc1C.O=CO [GSK1520489] | 98.9 | 94.7 | 100 | 8 | 0 | 100 | 85 | 40 | 25 | 34 | 52 | 99.2 | 93.5 | 88 | 92.7 | 97.2 | 96.8 | 0 | 20 | 90.7 |
| Cc1cccc2c(-c3ccncc3)c(-c3ccc(F)cc3)nn12.Cl [GW461487] | 4 | 67 | 1 | 0 | 0 | 21 | 100 | 0 | 12 | 10 | 2 | 0 | 0 | 0 | 19 | 0 | 28 | 5 | 0 | 0 |
| CC(=O)Nc1nc2cnc(Nc3cc(NC(=O)c4cccc(CC(C)(C)C#N)c4)ccc3C)nc2s1 | 0 | 9 | 0 | 0 | 15 | 0 | 0 | 44 | 0 | 2 | 0 | 32 | 29 | 10 | 6 | 13 | 0 | 2 | 44 | 9 |
| C[C@@H]1CNc2c(sc3ccc4nc(-c5ccncc5)ccc4c23)C(=O)N1 | 0 | 13 | 0 | 34 | 18 | 0 | 2 | 29 | 0 | 3 | 70 | 21 | 37 | 3 | 4 | 0 | 0 | 7 | 0 | 0 |
| COc1cc(Nc2nccc(N3CCC(NC(=O)c4cccc(C#N)c4)C3)n2)cc(OC)c1OC (stereo not shown) [GSK1379751] | 0 | 47 | 9 | 0 | 0 | 33 | 0 | 0 | 0 | 5 | 8 | 0 | 0 | 0 | 3 | 0 | 45 | 0 | 0 | 0 |
